# Among all 290,000 compounds or so, about 3,500 (1.2%) were called active. The full list was thinned out, with actives kept by preference. A number with no mark means an inactive call.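 The calls were made as follows: active = inhibition above the campaign mean inhibition over all tested compounds plus 3 SD (cut at about 28% in these data); inactive = the rest.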
# Test system: M18 aspartyl aminopeptidase (Plasmodium falciparum 3D7)
# Assay: inhibition of P. falciparum M18 aminopeptidase – biochemical, QFRET, recombinant enzyme, primary screen (AID 1822);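 also: 0% = plate median of test compound wells and 100% = 2 mM ZnCl2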
# Conditions: recombinant PfM18AAP, H-Glu-NHMec fluorogenic cleavage; at 7.35 µM; stronger effect = higher value
row,Structure (SMILES),inhibition
1,CNC(=O)/C(C#N)=C/c1c(F)cccc1Cl,-1.65%
2,COc1ccc(CC(=O)Nc2nc(-c3ccc(F)c(F)c3)cs2)cc1OC,0.44%
3,CC(C)CCN(C(=O)c1csnn1)C(C(=O)NC1CCCC1)c1ccccc1 (stereo not given),5.8%
4,O=[N+]([O-])c1cccc(S(=O)(=O)NCc2ccccn2)c1,-8.77%
5,COc1cc(CC(=O)N2CCC(n3nccc3NC(=O)C3CC3)CC2)cc(OC)c1OC,1.44%
6,CCOC(=O)C(CC)/C(C)=N\NC(=O)c1cccc(C)c1 (stereo not given),-12.1%
7,O=C(Nc1nsc(-c2ccccc2)n1)c1ccncc1,-9.47%
8,CCCCNC(=O)C1CCC(=O)N1CCc1ccccc1 (stereo not given),-7.08%
9,c1ccc(-c2ccc3c(c2)NC(C2Nc4cc(-c5ccccc5)ccc4O2)O3)cc1 (stereo not given),42.1% (active)
10,CN(C)S(=O)(=O)c1ccc2oc(SCC(=O)Nc3ccccc3F)nc2c1,2.13%
11,O=c1c2ccccc2[nH]c(=S)n1CCN1CCC(=C(c2ccc(F)cc2)c2ccc(F)cc2)CC1,-3.53%
12,COc1ccc(Br)cc1/C=N/n1c(C)nnc1C,0.59%
13,CC(C)OC(=O)c1c(NC(=O)c2ccco2)sc2c1CCCC2,-7.19%
14,N=c1c2c3c(sc2ncn1N)CCCCC3,-3.67%
15,COc1cccc(COc2ccc(N(C)S(=O)(=O)c3ccccc3)cc2)c1,4.14%
16,Cn1cc[n+](C)c1COc1ccc(C=O)cc1,-14%
17,S=C(NCCc1ccccc1)N1CCCCC1,-5.18%
18,Cc1ccsc1C(=O)N[C@@H](C)c1nnc2ccccn12,-8.31%
19,C=CCOc1ccccc1NC(=O)CN1C(=O)CNC1=O,-12.8%
20,CCOC(=O)N1CCN(C(=O)c2ccc3c(=O)n(CCc4ccc(OC)c(OC)c4)c(=O)[nH]c3c2)CC1,4.45%

row,Structure (SMILES),inhibition
1,Cc1ccc(CNC(=O)c2c(-c3ccccc3)noc2C)cc1,12.7%
2,COc1ccccc1N1CCN(C(=O)CSc2ncnc3c2cnn3-c2ccc(C)c(C)c2)CC1,-5.63%
3,N#Cc1ccccc1-n1c(N)c(C(=O)N2CCCC2)sc1=S,29.2% (active)
4,O=C(Nc1cccc([N+](=O)[O-])c1)Nn1cnnc1,77.4% (active)
5,S=c1[nH]nc(COc2ccccc2)n1-c1ccccc1,19.1%
6,COc1ccc([N+](=O)[O-])cc1-c1nc2ccccc2nc1-c1ccccc1,0.66%
7,COc1ccc(C(=O)CCC(=O)Nc2ccc(Cl)cc2)cc1,-1.71%
8,CCc1cc(=O)oc2c(C)c(OCC(=O)NCCN3CCOCC3)ccc12,-0.48%
9,NNc1nc2c(Cl)cccc2s1,28.1% (active)
10,O=C(CCn1nnc2ccccc21)OCC(=O)c1ccc([N+](=O)[O-])cc1,21.8%
11,CC(C(=O)Nc1ccc(O)c(C(=O)O)c1)N1C(=O)/C(=C/c2cccs2)SC1=S (stereo not given),30.4% (active)
12,Cc1nc2nc[nH]n2c(=O)c1C/C=C/c1ccccc1,41.7% (active)
13,CC1CCN(C(=O)c2ccc3c(c2)NC(=O)CN3)CC1,31.9% (active)
14,Cn1ncc(Br)c1C(=O)NC1CCCC1,-2.67%
15,CC(C)(C)c1ccc(CN2C(=O)c3ccccc3S2(=O)=O)cc1,7.13%
16,CN(C)c1ccc(C(CC(=O)O)C(=O)O)cc1 (stereo not given),33.2% (active)
17,CCS(=O)(=O)c1cc([N+](=O)[O-])c(Sc2ccccc2N)s1,38.9% (active)
18,CC(C)(C)NC(=O)C(c1ccncc1)N(C(=O)CNC(=O)c1ccco1)c1ccc2c(c1)OCO2 (stereo not given),35% (active)
19,CCOc1ccccc1NC(=O)c1cccnc1,-12.7%
20,N#Cc1ccc(CSc2ncccn2)cc1,0.4%

row,Structure (SMILES),inhibition
1,CC(=O)c1ccc(NC(=O)CCNS(=O)(=O)c2cc(Br)cnc2N)cc1,-3.06%
2,N=c1c2c3c(sc2ncn1N)CCCC3,2.91%
3,O=S(=O)(c1ccc(Cl)cc1)N1CCCN(c2ccc(C(F)(F)F)cn2)CC1,-1.37%
4,COc1cccc(N(CC(=O)NCc2ccccc2)C(=O)CCC(=O)Nc2nccs2)c1,-7.44%
5,Cc1ccc(/C=N/NC(=O)CSc2ccccn2)o1,5.97%
6,CC(C)CN(CC(C)C)CC(O)CN(c1ccccc1)S(=O)(=O)c1ccccc1[N+](=O)[O-] (stereo not given),2.89%
7,CCC(=O)NC(Nc1cc(C)ccn1)(C(F)(F)F)C(F)(F)F,-6.4%
8,O=C(CO/N=C/c1ccccc1O)NNC(=O)c1ccccc1Cl,43.1% (active)
9,Nc1c(C(=O)c2cccs2)sc2nsc(SCCN3CCCCC3)c12,28.8% (active)
10,COc1ccccc1NC(=O)CCC(=O)N1CC(C)Oc2ccc(C)cc21 (stereo not given),-4.62%
11,CC(C)(C)C(=O)OCc1nc(-c2ccc(O)c(O)c2)cs1,58.2% (active)
12,CCOC(=O)c1c(-c2ccccc2)oc2cc(Br)c(O)cc12,-7.24%
13,NC(=O)c1c(Nc2nc3c(F)cccc3s2)sc2c1CCCC2,49.1% (active)
14,C=CCc1cccc(/C=N/NC(=O)COc2ccc(-n3cnnn3)cc2)c1O,11.8%
15,O=C(NNC(=O)c1ccc(Cl)cc1Cl)c1cccs1,-2.06%
16,CC(C)(C)NC(=O)NC(=O)COC(=O)C1c2ccccc2Oc2ccccc21,6.75%
17,CC(C)c1nc2sc3c(c2c(=O)n1N)CC(C)(C)OC3,-0.21%
18,O=C(NNS(=O)(=O)c1ccc(F)cc1)C1CCCCC1,-0.96%
19,COc1ccc(C(C(=O)NC(C)(C)C)N(Cc2ccc(F)cc2)C(=O)CCC(=O)Nc2cc(C)on2)cc1 (stereo not given),-7.57%
20,CCC(C)NC(=O)CSC1=Nc2ccccc2C2=NC(CCC(=O)NCc3ccco3)C(=O)N12 (stereo not given),-0.47%
